Most compounds without a hit are left out; they make up all but 2.8% or so of the library.
Peg3 prom inh – Peg3 promoter-driven luciferase inhibitors, primary screen, cell-based, HeLa, luciferase luminescence | HeLa PEG-Prom luciferase reporter, overnight | inhibition, % at 20 µM | hit rate 1.7% among 360,000 | AID 588405, 2011;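 active means inhibition of at least 50% at 20 µM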
HIF-2a block – HIF-2a reporter inhibitors, primary screen, luminescence, 786-0 RCC cells | 786-0 RCC cells HIF-2a reporter, luciferase luminescence, overnight | inhibition, % at 18.8 µM | hit rate 0.72% among 360,000;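 active means inhibition of the luminescence signal of 40% or more relative to plate controls, in a single-dose primary screen at 18.75 µM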
CF NFkB inh – inhibitors of PAF-induced NF-kB signaling, primary screen, cell-based, GFP fluorescence, uHTS | KKLEB NF-kB-GFP reporter, GFP fluorescence overnight | inhibition, % at 5 µM | hit rate 0.86% among 360,000;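 active means at least 50% inhibition at 5 µM, scaled per plate between neutral and stimulator controls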;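 further: PAF is a Pseudomonas aeruginosa culture filtrate used as stimulus; plate controls were PAF-stimulated DMSO wells for no effect and unstimulated DMSO wells for full effect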
KKLEB tox – cytotoxicity in KKLEB CF airway cells, primary screen, cytotoxicity control for CF NF-kB inhibitor project, cell-based, uHTS, fluorescence assay plates; KKLEB CF airway cells viability, ATPlite luminescence, overnight; hits give low values; cells stimulated with P. aeruginosa culture filtrate; activity change (cytotoxicity), % at 5 µM; hit rate 0.36% among 360,000; AID 602141, 2011;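 active means corrected activity change at or below -50% at 5 µM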
TRPM1 prom inh – inhibitors of MITF-dependent TRPM1 promoter reporter, primary screen, cell-based, SK-MEL-5, single point, luciferase | SK-MEL-5 TRPM1 promoter luciferase, 24 h | inhibition, % at 12.5 µM | hit rate 0.83% among 330,000;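 active means mean inhibition across replicates of 60% or more, whatever share of single replicates reaches that level; inconclusive means some that reach 60%, reason not given; inactive means mean inhibition across replicates below 60%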
Shn3 3UTR inh – reduction of Shn3 3'UTR firefly luciferase signal, primary screen, Schnurri-3 inhibitor project, cell-based, Clone20 osteoblasts, set 2; Clone20 osteoblast Shn3 3'UTR firefly luciferase, 24 h; inhibition, % at 12.5 µM; hit rate 0.52% among 360,000; AID 588674, 2011;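 active means mean inhibition of at least 75% with every replicate also reaching 75%; inconclusive means mean inhibition at least 75% but some replicate below; inactive means mean inhibition below 75%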;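 further: 0% = median of neutral control wells and 100% = pilot-screen positive control compound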
* marks the source's active call; other numbers are inactive results; ? = inconclusive; nt = not tested or not shown.

SMILES	Peg3 prom inh	HIF-2a block	CF NFkB inh	KKLEB tox	TRPM1 prom inh	Shn3 3UTR inh
CCOC(=O)N1CCN(CC(O)COc2ccc3c(c2)CCC3)CC1 (stereo not drawn)	-1	15	-2	-5	0	18
CC(=O)Nc1nc(C)c(-c2csc(Nc3ccc(O)cc3)n2)s1	37	0	78*	-17	46	42
Cc1[nH]c2ccccc2c1CN1CCC(Cc2ccccc2)CC1	78*	1	25	-19	19	18
O=C(Nc1ccccc1O)c1ccc2c(c1)C(=O)N(N1C(=O)c3ccccc3C1=O)C2=O	24	13	-17	5	2	-9
COc1ccc(CCN2CC(C(=O)N(C)Cc3c(C)n[nH]c3C)CCC2=O)cc1 (stereo not drawn)	-2	3	-9	8	-5	-65
COc1ccc(-c2nn(-c3ccccc3)cc2C(=O)n2nnc3ccccc32)cc1	56*	16	30	-25	3	17
O=C(c1cc(Cl)nc2ccccc12)N1CCN(S(=O)(=O)c2cccc(F)c2)CC1	14	14	17	6	13	4
Cc1ccc(C(=O)COC(=O)c2ccc3c(c2)C(=O)N(c2cccc4ncccc24)C3=O)cc1	102*	16	12	-12	44	13
COCCn1c(SCC(=O)Nc2ccc(F)cc2)nc2c(oc3ccccc32)c1=O	6	10	42	-54*	-10	33
Cc1ccc(S(=O)(=O)NCCCCCC(=O)Nc2c(C)n(C)n(-c3ccccc3)c2=O)cc1	18	6	9	-4	-6	9
COc1ccc(CNC(=O)CNS(=O)(=O)c2ccc(Cl)cc2)cc1	12	10	-6	1	6	-10
COc1cccc(/C=C2/SC(=S)N(CCCC(=O)Nc3ccc(O)cc3)C2=O)c1	99*	20	21	-16	-9	29
O=C(CN1C(=O)/C(=C/c2ccc(C(F)(F)F)cc2)Sc2ccccc21)NCCCN1CCOCC1	7	-18	20	-9	-15	4
O=C(Cn1c2ccccc2c(=O)c2ccccc21)N/N=C/c1ccc(N2CCCC2)c([N+](=O)[O-])c1	91*	1	-9	-1	89*	2
COc1ccc(NC(=O)CCOc2cc(C)ccc2C)cc1S(=O)(=O)N1CCCCC1	18	-4	-13	-10	12	93*
O=C1CCCCC1C(O)(C(=O)c1ccccc1)c1ccccc1 (stereo not drawn)	6	16	13	0	nt	-5
CC(C)N1C/C(=C/c2cccnc2)C(=O)/C(=C/c2cccnc2)C1	26	23	-49	13	90*	29
Cc1cccc(OCC(O)Cn2c(=N)n(CCN3CCCCC3)c3ccccc32)c1 (stereo not drawn)	95*	25	14	-14	79*	64
COc1cnc(-c2ccccn2)nc1N(C)C	21	-4	22	-1	34	89*
COc1ccc(C=C(C#N)C(=O)c2ccccc2)cc1	nt	-2	nt	nt	nt	nt
CN1CCC(=NNc2ccc(S(=O)(=O)N3CCOCC3)cc2[N+](=O)[O-])CC1	2	11	-9	2	9	10
c1ccc(CNc2nc(NCCc3ccncc3)c3sccc3n2)cc1	54*	2	6	-6	nt	39
CCCCn1c(N)c(N(CC(C)C)C(=O)CN2C(=O)NC3(CCC(C(C)(C)CC)CC3)C2=O)c(=O)[nH]c1=O (stereo not drawn)	14	-17	16	2	12	-17
CC1(c2ccc(C#N)cc2)NC(=O)N(CC(=O)Nc2cc(S(=O)(=O)N3CCOCC3)ccc2Cl)C1=O (stereo not drawn)	7	16	17	-3	3	-27
CCCCCCC(=O)NC(Nc1ccc(S(N)(=O)=O)cc1)C(Cl)(Cl)Cl (stereo not drawn)	26	5	-4	12	-14	8

Source: PubChem BioAssay (several laboratories)
